ChEMBL document CHEMBL4513216, “Probing the Open Global Health Chemical Diversity Library for Multistage-Active Starting Points for Next-Generation Antimalarials” (ACS Infect Dis, 2020)
Out of some 69,000 compounds screened, about 8,600 (12%) showed an effect of 50% or more. Only a selection was taken, and strong results are over-represented in it overall.

System: Plasmodium berghei
Experiment: Screen against P. berghei liver stage (PbLuc), transformed with Luciferase, at 10uM
Type: functional, HepG2
Settings: tested at 10 uM

SMILES	INHIBITION [%]
CCc1nc(C2CCCN2Cc2nnc(CC)o2)no1 (stereo not given)	-0.219
CCc1nc(CNC(C)c2cccc(N3CCCC3=O)c2)cs1 (stereo not given)	10.8
CC(C)Nc1cc(N2CCC(n3cc(CCO)nn3)CC2)ncn1	19.3
O=c1ccc2c([nH]1)CCC(NCc1ccncc1)C2 (stereo not given)	11.5
Fc1cc(CCNc2ccc3nccn3n2)c2c(c1)COCO2	48.2
CCc1ccc(C(=O)NC2CCN(c3ccn(C)n3)C2)o1 (stereo not given)	62.4
CC(=O)c1ccc(N2CCC3(CC2)CC(=O)N(C)C3)nc1	34.1
CCc1noc(Cn2c(=O)c3c(C(F)(F)F)cc(C)nc3n2C)n1	-7.93
CN(C)CCN1CCc2c(nnn2C)C1COCc1ccccc1 (stereo not given)	-4.98
CC(C)n1ccnc1C1CCCN(c2ccncc2F)C1 (stereo not given)	32.1
CCc1nc(C2CCCN2C(=O)CCCn2cncn2)no1 (stereo not given)	-59.4
Cc1ccc(NC2CCN(C(=O)c3ccoc3C)CC2)nn1	28.95
CCn1c(CNCC2CCCN2c2cccnn2)nc2ccccc21 (stereo not given)	-0.113
CCC1(C)Cc2ccccc2-c2nc(NCCO)nc(O)c21 (stereo not given)	20.9
CCc1cc(N2CCC(Nc3ccc4nnc(C)n4n3)CC2)ncn1	46.4
Cc1cnn(CCNCC(=O)NCCOc2ccccc2)c1	57.2
CCOc1ncccc1NC(=O)N1CCN(c2cccc(C)c2C)CC1	90.4
Cc1ccc(N2CCN(Cc3ccccc3)C3(CCNCC3)C2=O)cn1	8.31
CC(C)(C)c1n[nH]cc1CN1CCc2nc3ccsc3c(=O)n2CC1	50.6
O=C(N1CCCCC1)N1CCCC(c2ncncc2-c2ccncc2)C1 (stereo not given)	17.1
Cc1ccc(NC(=O)N2CC(C(=O)NC(C)C)C3(CCOCC3)C2)cc1 (stereo not given)	80
O=C(NC1CC1)c1cc(NC(=O)N2CCCC2)ccc1Cl	31.9
CCOc1ccccc1C(C(=O)O)N(C)Cc1nnc(C)o1 (stereo not given)	-0.614
CC(Cc1c(F)cccc1F)NC(=O)Nc1cnn(CC(N)=O)c1 (stereo not given)	31.1
COc1cccc(CN2CCC3(CC2)CCN(c2ncc(F)cn2)C3)c1	40.8

SMILES	INHIBITION [%]
O=C1COC2(CCN(Cc3ccncc3)CC2)CN1c1ccccc1	-27.4
Cc1nc(C)c(-c2ccn(CC(=O)Nc3cnn(C)n3)n2)s1	82.4
NC(=O)C1CN(c2ccc(Br)cn2)CCO1 (stereo not given)	69.7
CC(C)c1nc(C2CCCN(c3nccc(N4CCCC4)n3)C2)no1 (stereo not given)	23.1
CC(=O)N1CCC2(CC1)C(=O)N(c1ccc(C)nc1)CCN2CC(C)C	60
Cc1ccc(-c2cc(C)nc(C3CCCN3S(C)(=O)=O)n2)cc1 (stereo not given)	-70.8
Cc1cc(N2CCCC2c2cc(Nc3cnccn3)nc(C)n2)ncn1 (stereo not given)	-50.2
COCCOc1ccccc1C(=O)NCCN(C)C(C)C	4.52
NCC1CCCCN1Cc1cc(O)c2cccc(F)c2n1 (stereo not given)	44.7
Cc1ncc(CN2CCc3c(nc4cc(C5CC5)nn4c3O)C2)n1C	47.1
Cc1ccc(N2CC[C@H](OCC3CC3)[C@@H]2Cc2cccnc2)nn1	42.4
CCC(C)N(Cc1c[nH]c(C)n1)Cc1ccccc1Cl (stereo not given)	41
Cc1cc(C)n(CC2CN(Cc3cccnc3)CCO2)n1 (stereo not given)	18.7
CC1CCCCN1c1nc2c(c(=O)[nH]1)CCN(Cc1ccccc1F)C2 (stereo not given)	72.3
Cc1nc(CN2CCC3(C2)CN(Cc2ccco2)C3)cs1	56.6
c1cnc(NCc2cncc3c2CCN(Cc2cccnc2)C3)nc1	12.4
Cc1ncn(CCNC(=O)Nc2ccc(F)c(Cl)c2)c(=O)c1C	20.9
CCC(C(=O)NC)N(c1cccc(C)c1)S(C)(=O)=O (stereo not given)	0.547
CCc1noc(CN(CC)C(=O)CC2C(=O)NCCN2CC(C)(C)C)n1 (stereo not given)	13.7
Cc1ccc(-c2nc(CNC(C)Cn3cccn3)cs2)o1 (stereo not given)	-27.9
CC(C)c1nc(C2CCCN2CCCc2nc3ccccc3o2)no1 (stereo not given)	26.3
CCCN(C)CC1CCN(c2ncc(Br)cn2)C1 (stereo not given)	68
CNC(=O)c1cn[nH]c1C1(C)CCCN(CC2(O)CCCCC2)C1 (stereo not given)	29.2
CO[C@H]1CCN(Cc2cnn(C)c2)[C@@H]2CN(Cc3cccnc3)C[C@H]12	0
CO[C@@H]1CO[C@@]2(CCCN(S(=O)(=O)c3ccccc3)C2)C1	40.4

SMILES	INHIBITION [%]
CN1CCCCC1c1ncc2c(n1)CCN(Cc1ccc(F)cc1)C2 (stereo not given)	24.4
COc1cc2nc(C)n(CC(=O)NCCN(C)C)c(=O)c2cc1OC	2.55
CCn1cc(CN2CCC(C3CCN(C)CC3)CC2)cc1C#N	66.1
COc1ccc(C2OC(COc3ccccc3Br)=NN2C(C)=O)cc1 (stereo not given)	-52.1
CN(C)C(=O)CN1CCCC(c2cncc(-c3cccc(Cl)c3)n2)C1 (stereo not given)	35.2
COCCCC1(C(=O)O)CCCN(C(=O)c2ccc(Cl)cc2F)C1 (stereo not given)	39.3
CCc1nnc(SC2CCCN(c3cnn(C)c3)C2=O)n1C (stereo not given)	-30.1
Cc1cccc(C)c1OCC(=O)NS(=O)(=O)c1c(C)noc1C	-55.8
CNC(=O)c1cn[nH]c1C1CCN(Cc2cccc(C)c2OC)C1 (stereo not given)	6.32
Cc1ncsc1CN(Cc1ccccc1)Cc1ccncc1	12.1
CC(=O)N1CC[C@H]2OCC[C@@]2(C(=O)NCCc2ccccn2)C1	3.81
Cc1nn(C)cc1C1CC(=O)Nc2c1cnn2C(C)C (stereo not given)	48.4
COCC1CC2(CCN(C(=O)c3cnc4ccccc4c3)CC2)CO1 (stereo not given)	42.1
Cc1ncc(CN2CCC3(CCCN(CC4CCC4)C3)C2)cn1 (stereo not given)	53.5
Cc1cc(-c2cnn(CCNC(=O)c3cccnc3)c2C2CC2)on1	38.7
O=C1CC(c2ccncc2)C2(CCN(CCO)CC2)N1 (stereo not given)	47.8
COCCN1CCC(CNC(=O)C2(c3ccccc3)CCC2)C1 (stereo not given)	45.7
CC(C)(C)C(=O)NCCCC(=O)NC(C)(C)c1ccc2c(c1)OCO2	27.4
Cc1ccc2c(n1)N(Cc1cccnc1)CCN(C(=O)C1CC1)C2	31.1
O=C(NCCN1CCCCC1)c1ccn(-c2ccc(F)cc2)n1	-2.53
CC(C)n1cc(CN2CCCN(C(=O)c3ccc[nH]3)CC2)cn1	52.1
CCc1nc(CN2CCOC(Cn3nc(C)cc3C)C2)no1 (stereo not given)	-0.219
CC(C)(C)c1cc(C(=O)N2CCC(c3cnccn3)CC2)[nH]n1	29.9
CCC1CN(C(=O)CN2CCN(c3nccc(OC)n3)CC2)CCO1 (stereo not given)	-28.4
Cc1ccc(CN2CCOC3(COCCN(S(C)(=O)=O)C3)C2)s1 (stereo not given)	11.4

SMILES	INHIBITION [%]
CSCC(=O)N1CCN(CC(O)C(C)(C)C)CC1 (stereo not given)	60.9
CC1CN(C)c2ccccc2CN1C(=O)NCc1ccon1 (stereo not given)	4.6
CC(=O)NCC(=O)N1CCn2cc(CN3CCN(C)CC3)nc2C1	43.5
CC1CCN(C)c2ccccc2N1C(=O)c1ccc(=O)n(C)c1 (stereo not given)	-3.12
CCN(CCNS(=O)(=O)C1CCOCC1)C(=O)OC(C)(C)C	-21.2
Cc1cc(NC(=O)N2CCOCC2)nn1-c1ccccc1Cl	33.4
CC(=O)N1[C@H](CN(C)C)C[C@@H]2CN(C(=O)c3ccsc3)CC[C@@H]21	-24.5
O=C(c1cnc2[nH]c(=O)[nH]c(=O)c2c1)N1CCCC1C1CCCCC1 (stereo not given)	-1.35
O=C(CC1CN(Cc2ccccc2)CCO1)NC1CCCC1 (stereo not given)	-15.8
COCc1nc(CNc2cccc(-c3ncon3)c2)cs1	-42.1
OC1(CNCCSc2ccccn2)CCCNC1 (stereo not given)	38.3
Cc1nc(N)cc(C2(C)CCCNC2)n1 (stereo not given)	32.8
Cc1nc(CN2CCCC(Nc3ncnc4ccccc34)C2)no1 (stereo not given)	90.2
O=C(Cn1ccnc1)N(CCO)CCSc1ccc(Cl)cc1	9.41
c1ccc(-c2nnc(CNCCn3cccn3)o2)cc1	32.6
c1ccc(-c2cc(CNCCN3CCOCC3)c3nnnn3c2)cc1	5.11
c1ccc(CO[C@H]2CO[C@@]3(CCCN(Cc4cccnc4)C3)C2)nc1	-17.1
O=C(CCn1cnc2cc(F)c(F)cc21)N1CCN(C2CC2)CC1	-27.6
COC(=O)N1CCCCC1C(=O)N1CCCN(c2ccnc(C)c2)CC1 (stereo not given)	15.9
CN(C)c1cc(C2CCN(C(=O)c3cnn(C)c3)CC2)ccn1	26.4
Nc1nccc(-c2c[nH]nc2C2CCCCC2)n1	41.2
CC(=O)NCc1nnn2c1CN(c1ncccn1)CCC2	54.8
COCCOCC(=O)Nc1ccc(Br)cc1F	-6.32
Cn1nc(CNC(=O)c2cccc(C(F)(F)F)c2)c2c1CCOC2	15.9
O=C(Nc1cc(F)ccc1OCC1CCCO1)NC1CC1 (stereo not given)	-12.1
